Laboratory results from PubChem BioAssay (NCATS).
Values without a mark were called inactive. Calls follow the shape of the dose curve; as a rule, active = well fitted curve in the direction sought with a large enough effect; inconclusive = small, poorly fitted or top-dose-only effect, or effect the other way, or another doubt; inactive = no such curve, though single readings can be large or run the other way.

Test: Inducers of the Endoplasmic Reticulum Stress Response (ERSR) in human glioma: Validation (AID 504836); also: 0% is about no effect
Settings: human glioma cells, ER stress response reporter; series mostly up to 38.3 µM; activation: at the top concentration
How it was run: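 Stably transfected U87-MG human glioma cells carrying a GRP78-based luminescent sensor were seeded at 1000 cells/well, pin-dosed with compounds and incubated 16 h. Luciferase reagent was then added, and end-point luminescence was read after 10 min at room temperature.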

Compound	activation
C[N+](C)(C)CCOC(N)=O	2.42%
O=c1c(-c2ccc(O)cc2)coc2cc(O)cc(O)c12	-10.6%
NC(=O)N1c2ccccc2C=Cc2ccccc21	-4.4%
COc1ccc(C2CNC(=O)C2)cc1OC1CCCC1 (stereo not drawn)	-0.709%
Clc1ccc2nsnc2c1NC1=NCCN1	-4.09%
NCCCNCCSP(=O)(O)O	1.55%
CC(=O)c1ccc(S(=O)(=O)NC(=O)NC2CCCCC2)cc1	1.16%
COC(=O)[C@@H]1[C@H]2C[C@H]3c4[nH]c5ccccc5c4CCN3C[C@@H]2CC[C@@H]1O	-3.44%
CC(=O)OC(C)C[N+](C)(C)C (stereo not drawn)	-1.78%
CNCCCC12CCC(c3ccccc31)c1ccccc12	0.453%
CNCC(O)c1ccc(O)c(O)c1 (stereo not drawn)	-3.67%
Nc1nc2ccc(OC(F)(F)F)cc2s1	-3.72%
CCN(CC)CC#CCOC(=O)C(O)(c1ccccc1)C1CCCCC1 (stereo not drawn)	-2.55%
CCCCCCCCCCCCCCCC(=O)NCCO	-1.91%
CC(C)C(=O)c1c(C(C)C)nn2ccccc12	-1.23%
CCCNC(C)C(=O)Nc1ccccc1C (stereo not drawn)	-2.81%
CCN(CC)CCNC(=O)c1cc(S(C)(=O)=O)ccc1OC	-1.39%
CC(N=C(NC#N)Nc1ccncc1)C(C)(C)C (stereo not drawn)	-4.53%
